# Reference: PubChem BioAssay (NCI)
# This is part of a sample that, as a whole, favours compounds with a hit. Of some 79,000 tested, about 15% had one in any assay. Unmarked numbers belong to inactive results. Active and inactive are the calls of the source. Cut-off read from the data, not from the text of the source: active = growth inhibition above about 70%; inactive = the rest.
# Assays:
# [1] = NCI Yeast Anticancer Drug Screen. Data for the rad50 strain (AID 155);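 note: 0% = growth of vehicle-only cultures of the same strain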; conditions: S. cerevisiae rad50 strain growth inhibition, stronger effect = higher value
# Procedure, shortened: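 Genetically altered yeast (DNA repair pathway); compound treatment; growth inhibition vs vehicle ctrl.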
# [2] = NCI Yeast Anticancer Drug Screen. Data for the mec2-1 strain (AID 157); conditions: S. cerevisiae mec2-1 strain, stronger effect = higher value
# Procedure, shortened: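 Using mec2-1 yeast: add compound, measure growth, express inhibition versus vehicle-treated cultures.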
# [3] = NCI Yeast Anticancer Drug Screen. Data for the sgs1 mgt1 strain (AID 161);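 note: 0% = growth of cultures given vehicle only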; conditions: S. cerevisiae sgs1 mgt1 strain, stronger effect = higher value
# Procedure, shortened: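 Compounds are added to genetically altered yeast, and growth is compared with cultures given vehicle alone to give percent inhibition.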
# [4] = NCI Yeast Anticancer Drug Screen. Data for the cln2 rad14 strain (AID 165);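 note: 0% = growth equal to vehicle treated cultures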; conditions: S. cerevisiae cln2 rad14 strain, stronger effect = higher value
# Procedure, shortened: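 Yeast strain cln2 rad14, bearing defects in cell cycle control and DNA repair, serves as the test system; values reflect growth inhibition compared with vehicle.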
# [5] = NCI Yeast Anticancer Drug Screen. Data for the bub3 strain (AID 167); conditions: S. cerevisiae bub3 mutant strain, stronger effect = higher value
# Procedure, shortened: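 Yeast carrying a defined mutation is treated with each compound, and growth is compared with that of vehicle-exposed cells to give inhibition.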
# [6] = NCI Yeast Anticancer Drug Screen. Data for the mlh1 rad18 strain (AID 175); conditions: S. cerevisiae mlh1 rad18 strain growth inhibition, stronger effect = higher value
# Procedure, shortened: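 Steps: expose repair-defective yeast to compound; measure growth; express inhibition against vehicle-treated controls.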
# [7] = at 5.0 µM (retest, dose inferred, filed as 0.5)
# [8] = at 50.0 µM (retest, dose inferred, filed as 5.0)
Compound,"growth inhibition [1, 7]","growth inhibition [1, 8]",growth inhibition ([1]; at 50.0 µM),"growth inhibition [2, 7]","growth inhibition [2, 8]",growth inhibition ([2]; at 50.0 µM),"growth inhibition [3, 7]","growth inhibition [3, 8]",growth inhibition ([3]; at 50.0 µM),"growth inhibition [4, 7]","growth inhibition [4, 8]",growth inhibition ([4]; at 50.0 µM),"growth inhibition [5, 7]","growth inhibition [5, 8]",growth inhibition ([5]; at 50.0 µM),"growth inhibition [6, 7]","growth inhibition [6, 8]",growth inhibition ([6]; at 50.0 µM)
CCOC(=O)C1SC(=Nc2cccc(Cl)c2C)N=C1C (stereo not given),22%,83% (active),85.3% (active),24%,72% (active),88.1% (active),23%,91% (active),82% (active),27%,73% (active),86% (active),34%,88% (active),89.4% (active),38%,91% (active),86.2% (active)
CCCCCCCC[N+](C)(CCCCCCCC)CCCCCCCC,51%,95% (active),90.5% (active),47%,91% (active),92.2% (active),98% (active),97% (active),93% (active),71% (active),98% (active),91.7% (active),96% (active),96% (active),91.7% (active),41%,98% (active),91.2% (active)
O=[N+]([O-])c1nccn1CCCNCCCn1ccnc1[N+](=O)[O-],27%,28%,0.45%,0%,-2%,1.2%,15%,26%,-6.7%,24%,17%,-20.1%,8%,14%,-14.9%,24%,20%,21.1%
O=C(Nc1ccc(Cl)cc1)c1cccc([N+](=O)[O-])c1O,9%,13%,32.8%,5%,11%,-8.45%,8%,11%,70.8% (active),-3%,34%,-22%,6%,10%,-5%,7%,16%,11.2%
CN(C)c1ccc(SC(=S)NCc2ccccc2)cc1,4%,92% (active),97.5% (active),-7%,92% (active),98.2% (active),-2%,82% (active),96.3% (active),-3%,28%,95.8% (active),-8%,96% (active),97% (active),4%,90% (active),94.4% (active)
CC(C)n1nnc2ccccc2c1=Nc1ccccc1,1%,85% (active),96.1% (active),-6%,95% (active),97% (active),-2%,89% (active),96.2% (active),6%,16%,91.3% (active),0%,63%,95.5% (active),16%,90% (active),96.5% (active)
CC1(C)C[C@H]2C=C(C=O)[C@]34C[C@]3(C(=O)OC4O)[C@H]2C1 (stereo not given in full),94% (active),99% (active),92.5% (active),98% (active),100% (active),93.6% (active),98% (active),100% (active),93.2% (active),84% (active),99% (active),92.3% (active),97% (active),100% (active),92.3% (active),96% (active),97% (active),90.7% (active)
CC(=O)SCC(=O)Nc1ccc(Cl)cc1,9%,91% (active),88% (active),1%,81% (active),68.9%,-4%,85% (active),91.1% (active),2%,43%,58.5%,-18%,90% (active),79.9% (active),7%,90% (active),91.6% (active)
CCCCCCCCCCCC(=O)c1c(O)c2ccccc2oc1=O,6%,-4%,54.1%,45%,28%,44.4%,21%,-8%,71.2% (active),-14%,-7%,22.3%,0%,-21%,43.8%,-4%,-4%,68%
Cc1cc(Sc2ccccc2)c2c(C)ccc(C(C)C)cc1-2,0%,-7%,-13.8%,-8%,-12%,61.4%,1%,6%,-0.65%,-16%,-9%,78.2% (active),-5%,-10%,21.4%,-2%,-3%,58%
